Drawing on PubChem BioAssay (EPA / NIEHS), this text covers outcome and AC50 for 7 molecules.

Results filed as inconclusive are left out. Calls of active or inactive are those of the source. Rule for the calls, unless noted: active = hit-call score of the fitted dose curve at least 0.9, where 1 is the maximum; inactive = score below 0.9.

Experiment [1] is described as follows: ATG_NF_kB_CIS: Attagene CIS-FACTORIAL HepG2 Assay for human Nuclear Factor Kappa B (NF-kB) (AID 2282991). To be noted: HepG2 Attagene cis-factorial NF-kB reporter mRNA; actives raise or lower the signal. The procedure, abridged: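 Endogenous transcription factor activity in HepG2 was captured via cis-regulated reporter constructs; after 24 h dosing, reporter mRNA was reverse-transcribed, amplified, fluorescently labelled and sized by capillary electrophoresis, with activity fitted bidirectionally relative to DMSO.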

Experiment [2] in a line: ATG_NRF2_ARE_CIS: Attagene CIS-FACTORIAL HepG2 Assay for human Nuclear Factor Erythroid 2 Related Factor 2 (NFR2) response to Antioxidant Response Elements (ARE) (AID 2282992).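 For AC50: reporter mRNA level measured by RT-PCR and capillary electrophoresis fluorescence.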 To be noted: HepG2 Attagene ARE/NRF2 reporter, transcription factor activity; actives raise or lower the signal. The method in brief:
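Fluorescence intensity of reporter-specific cDNA fragments, separated by capillary electrophoresis, reflects mRNA induction in transfected HepG2 cells at 24 h. Activity is fitted bidirectionally, DMSO serving as baseline.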

The nature of experiment [3]: ATG_Oct_MLP_CIS: Attagene CIS-FACTORIAL HepG2 Assay for human Octamer-Binding Transcription Factor (Oct) (AID 2282993). To be noted: HepG2 Attagene cis-factorial Oct reporter, mRNA; actives raise or lower the signal. The procedure, abridged: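 Transient MRTU transfection of HepG2 → 24 h compound treatment → RNA isolation, reverse transcription, PCR → 6-FAM primer extension, HpaI digest → capillary electrophoresis. Activity fitted both directions against DMSO.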

In experiment [4] the target is Cellular tumor antigen p53 (Homo sapiens) (UniProt P04637). In words: ATG_p53_CIS: Attagene CIS-FACTORIAL HepG2 Assay for human p53 Transcription Factor (AID 2282994). To be noted: HepG2 p53 cis-element reporter, Attagene mRNA; actives raise or lower the signal. The procedure, abridged: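 Transiently transfected HepG2 (multiple cis reporter transcription units); exposure 24 h; reporter RNA via RT-PCR, 6-FAM extension, 2 h HpaI digest at 37 C, CE detection; DMSO baseline.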

Experiment [5] is described as follows: BSK_3C_TissueFactor: BioMAP Diversity Plus: 3C Assay for Tissue Factor Biomarker Activity (AID 2282997). To be noted: BioMAP 3C HUVEC, tissue factor biomarker readout; actives raise or lower the signal. The method in brief: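 Cells used were primary human umbilical vein endothelial cells. They were dosed with chemical, and after 24 h Tissue Factor was quantified by ELISA. Curves were fitted bidirectionally with DMSO as baseline.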

Experiment [6] is described as follows: BSK_3C_uPAR: BioMAP Diversity Plus: 3C Assay for Urokinase-type plasminogen activator receptor (uPAR) Biomarker Activity (AID 2282998). The conditions noted are these: BioMAP 3C HUVEC, uPAR biomarker ELISA; actives raise or lower the signal. The procedure, abridged:
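ELISA readout of uPAR on human vascular endothelium (umbilical vein primary cells), taken 24 h after chemical dosing. Increases and decreases are both fitted relative to DMSO vehicle.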
Background: In an ELISA, binding on a coated surface is turned into a signal by an enzyme label.

The nature of experiment [7]: BSK_3C_VCAM1: BioMAP Diversity Plus: 3C Assay for Vascular cell adhesion molecule 1 (VCAM1) Biomarker Activity (AID 2282999). To be noted: BioMAP 3C HUVEC, VCAM1 ELISA, cytokine-stimulated; actives raise or lower the signal. The procedure, abridged: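 Activity fitted in both directions relative to DMSO, with ELISA measurement of the surface marker on primary HUVEC (3C) at 24 h post-treatment; parallel SRB staining (0.1% SRB, TCA-fixed, 560 nm) flagged overt cytotoxicity.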

Experiment [8] in a line: BSK_4H_Eotaxin3: BioMAP Diversity Plus: 4H Assay for Eotaxin 3 Biomarker Activity (AID 2283000).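 For outcome: CCL26 protein level quantified by ELISA in parallel with SRB cytotoxicity check.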 The conditions noted are these: primary human endothelial cells (HUVEC); actives raise or lower the signal. The procedure, abridged:
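Endothelial primary cells (human umbilical vein) exposed to compound for 24 h. ELISA detection of Eotaxin-3.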

Experiment [9] deals with human Peroxisome Proliferator-activated Receptor alpha (PPARa), PPARA (gene 5465) (UniProt Q07869). Briefly: ATG_PPARa_TRANS: Attagene TRANS-FACTORIAL HepG2 Assay for human Peroxisome Proliferator-activated Receptor alpha (PPARa) (AID 2283001; active = hit-call score of the fitted dose curve at least 0.9, where 1 is the maximum;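 for AC50: potency for gain of reporter signal over DMSO so agonist or activator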). The method in brief: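 Transfected HepG2 cells treated with test chemical for 24 h. RNA isolated, reverse-transcribed with oligo(dT), PCR-amplified, FAM-labelled and HpaI-digested. Fragments sized by capillary electrophoresis; gain-of-signal fit relative to DMSO.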

Read-out in experiment [10]: Intercellular Adhesion Molecule 1 (ICAM1), ICAM1 (gene 3383)
Briefly: BSK_3C_ICAM1: BioMAP Diversity Plus: 3C Assay for Intercellular Adhesion Molecule 1 (ICAM1) Biomarker Activity (AID 2283003). To be noted: primary human endothelial cells (HUVEC); actives raise or lower the signal. The method in brief:
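Using DMSO as baseline, bidirectional curve fitting was applied to ICAM-1 ELISA signals from HUVEC in the 3C system, measured 24 h after compound addition.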

Experiment [11] concerns the target human Retinoic Acid Receptor beta (RARb), RARB (gene 5915) (UniProt P10826). In words: ATG_RARb_TRANS: Attagene TRANS-FACTORIAL HepG2 Assay for human Retinoic Acid Receptor beta (AID 2283004; active = hit-call score of the fitted dose curve at least 0.9, where 1 is the maximum). The procedure, abridged: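 HepG2, transient MRTU transfection, NR–Gal4 chimera, 24 h treatment; RT-PCR plus CE fluorescence detection of reporter mRNA; gain of signal vs DMSO.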

The target of experiment [12] is Retinoic acid receptor alpha (Homo sapiens) (UniProt P10276). Briefly: ATG_RARa_TRANS: Attagene TRANS-FACTORIAL HepG2 Assay for human Retinoic Acid Receptor alpha (RARa) (AID 2283005; active = hit-call score of the fitted dose curve at least 0.9, where 1 is the maximum). The method in brief:
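Reporter transcripts, measured by RT-PCR with fluorescent labeling and capillary electrophoresis after 24 h dosing, reflect activity of an exogenous human RARa–GAL4 fusion in transiently transfected HepG2. Fitted for increase relative to DMSO.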

The nature of experiment [13]: BSK_3C_Proliferation: Cell Proliferation Assessment in the BioMAP Diversity Plus: 3C Assay (AID 2283006).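 For AC50: potency may reflect either rise or fall in cell number versus DMSO.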 The conditions noted are these: primary human endothelial cells (HUVEC). The method in brief: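 Measured here: sulforhodamine B (0.1%) staining of TCA-fixed sub-confluent umbilical vein endothelial cultures 48 h post-dosing, absorbance 560 nm. DMSO served as negative control and baseline; both signal gain and loss were modelled.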

Experiment [14] concerns the target Peroxisome proliferator-activated receptor gamma (Homo sapiens) (UniProt P37231). Briefly: ATG_PPARg_TRANS: Attagene TRANS-FACTORIAL HepG2 Assay for human Peroxisome Proliferator-activated Receptor-gamma (PPARg) (AID 2283007; active = hit-call score of the fitted dose curve at least 0.9, where 1 is the maximum). The procedure, abridged:
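A TRANS-format multiplexed reporter assay measures activity of an exogenous chimeric NR-Gal4 protein in HepG2 cells. After 24 h of chemical exposure, reporter transcripts are amplified, fluorescently labelled and sized by capillary electrophoresis, with gain of signal scored against DMSO.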

The target in experiment [15] is human Retinoic Acid Receptor gamma (RARg), RARG (gene 5916) (UniProt P13631). In words: ATG_RARg_TRANS: Attagene TRANS-FACTORIAL HepG2 Assay for human Retinoic Acid Receptor gamma (RARg) (AID 2283009; active = hit-call score of the fitted dose curve at least 0.9, where 1 is the maximum). The method in brief:
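Gain-of-signal relative to DMSO is reported from fluorescent capillary electrophoresis of RT-PCR reporter products. These came from HepG2 cells expressing transfected RARg-GAL4 chimeras with UAS reporters, harvested 24 h after dosing.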

Experiment [16] addresses Retinoic acid receptor RXR-alpha (Homo sapiens) (UniProt P19793). Briefly: ATG_RXRa_TRANS: Attagene TRANS-FACTORIAL HepG2 Assay for human Retinoid X Receptor alpha (RXRa) (AID 2283012; active = hit-call score of the fitted dose curve at least 0.9, where 1 is the maximum). The method in brief: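 Chimeric NR-GAL4 trans-activation in HepG2, 24 h treatment; reporter transcripts quantified by fluorescence on capillary electrophoresis, analysed for upward change from DMSO.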

In experiment [17] the target is human RAR-related Orphan Receptor gamma (RORg), RORC (gene 6097) (UniProt P51449). In words: ATG_RORg_TRANS: Attagene TRANS-FACTORIAL HepG2 Assay for human RAR-related Orphan Receptor gamma (RORg) (AID 2283011; active = hit-call score of the fitted dose curve at least 0.9, where 1 is the maximum). The method in brief: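 Activity is scored as increase in GAL4-UAS reporter mRNA over DMSO, detected by fluorescent RT-PCR and capillary electrophoresis in HepG2 cells transiently expressing a RORg-Gal4 chimera, 24 h after dosing.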

In experiment [18] the target is Nuclear receptor subfamily 1 group I member 2 (Homo sapiens) (UniProt O75469). In words: ATG_PXR_TRANS: Attagene TRANS-FACTORIAL HepG2 Assay for human Pregnane X Receptor (PXR) (AID 2283008; active = hit-call score of the fitted dose curve at least 0.9, where 1 is the maximum). The method in brief: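 Transient HepG2 transfectants carrying multiplexed reporter transcription units; PXR activity read through a Gal4 chimera. 24 h exposure. RT-PCR/CE fluorescence; upward curve fit referenced to DMSO.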

Experiment [19] addresses human RAR-related Orphan Receptor beta (RORb), RORB (gene 6096) (UniProt Q92753). In words: ATG_RORb_TRANS: Attagene TRANS-FACTORIAL HepG2 Assay for human RAR-related Orphan Receptor beta (RORb) (AID 2283010; active = hit-call score of the fitted dose curve at least 0.9, where 1 is the maximum). The procedure, abridged: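 Multiplexed transcription-factor reporter assay: HepG2 cells transiently carrying NR-Gal4/GAL4-UAS constructs, 24 h treatment, mRNA quantified by RT-PCR plus capillary electrophoresis fluorescence; activity scored as induction over DMSO.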

The target of experiment [20] is human Peroxisome Proliferator-activated Receptor delta (PPARd), PPARD (gene 5467) (UniProt Q03181). Briefly: ATG_PPARd_TRANS: Attagene TRANS-FACTORIAL HepG2 Assay for human Peroxisome Proliferator-activated Receptor delta (PPARd) (AID 2283002; active = hit-call score of the fitted dose curve at least 0.9, where 1 is the maximum). The method in brief: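 Transient HepG2 transfection (multiple GAL4-UAS RTUs, chimeric receptor-Gal4); 24 h dosing; total RNA → oligo(dT) RT → PCR → 6-FAM primer extension → HpaI cut → CE. Positive direction vs DMSO.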

Sequence of Retinoic acid receptor alpha (Homo sapiens) (P10276 whole entry, looked up, the tested form may be a part): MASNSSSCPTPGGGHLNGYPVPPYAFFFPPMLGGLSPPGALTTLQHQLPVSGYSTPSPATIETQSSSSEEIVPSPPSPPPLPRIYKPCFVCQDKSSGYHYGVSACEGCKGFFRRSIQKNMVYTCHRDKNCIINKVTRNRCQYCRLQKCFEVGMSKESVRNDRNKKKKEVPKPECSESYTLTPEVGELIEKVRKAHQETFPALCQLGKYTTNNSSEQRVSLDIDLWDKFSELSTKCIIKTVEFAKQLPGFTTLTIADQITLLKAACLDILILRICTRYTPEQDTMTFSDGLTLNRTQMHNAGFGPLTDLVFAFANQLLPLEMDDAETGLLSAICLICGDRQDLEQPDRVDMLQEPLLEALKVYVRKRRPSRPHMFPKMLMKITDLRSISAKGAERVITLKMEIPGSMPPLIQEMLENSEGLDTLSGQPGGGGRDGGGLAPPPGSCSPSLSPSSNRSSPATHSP
Sequence of human Retinoic Acid Receptor gamma (RARg), RARG (gene 5916) (P13631 whole entry, looked up, the tested form may be a part): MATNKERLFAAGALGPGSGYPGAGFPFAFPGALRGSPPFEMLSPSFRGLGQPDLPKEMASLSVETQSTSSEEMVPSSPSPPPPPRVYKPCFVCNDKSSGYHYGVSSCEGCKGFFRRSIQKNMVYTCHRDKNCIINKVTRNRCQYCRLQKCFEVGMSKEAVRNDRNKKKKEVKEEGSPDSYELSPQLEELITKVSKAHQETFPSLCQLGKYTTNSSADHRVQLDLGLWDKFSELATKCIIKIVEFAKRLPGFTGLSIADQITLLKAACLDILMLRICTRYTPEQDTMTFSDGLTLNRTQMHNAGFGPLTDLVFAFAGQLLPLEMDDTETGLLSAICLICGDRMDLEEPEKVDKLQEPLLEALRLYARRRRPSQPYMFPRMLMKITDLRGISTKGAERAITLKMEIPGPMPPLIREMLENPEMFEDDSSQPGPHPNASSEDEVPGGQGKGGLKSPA
Sequence of Peroxisome proliferator-activated receptor gamma (Homo sapiens) (P37231 whole entry, looked up, the tested form may be a part): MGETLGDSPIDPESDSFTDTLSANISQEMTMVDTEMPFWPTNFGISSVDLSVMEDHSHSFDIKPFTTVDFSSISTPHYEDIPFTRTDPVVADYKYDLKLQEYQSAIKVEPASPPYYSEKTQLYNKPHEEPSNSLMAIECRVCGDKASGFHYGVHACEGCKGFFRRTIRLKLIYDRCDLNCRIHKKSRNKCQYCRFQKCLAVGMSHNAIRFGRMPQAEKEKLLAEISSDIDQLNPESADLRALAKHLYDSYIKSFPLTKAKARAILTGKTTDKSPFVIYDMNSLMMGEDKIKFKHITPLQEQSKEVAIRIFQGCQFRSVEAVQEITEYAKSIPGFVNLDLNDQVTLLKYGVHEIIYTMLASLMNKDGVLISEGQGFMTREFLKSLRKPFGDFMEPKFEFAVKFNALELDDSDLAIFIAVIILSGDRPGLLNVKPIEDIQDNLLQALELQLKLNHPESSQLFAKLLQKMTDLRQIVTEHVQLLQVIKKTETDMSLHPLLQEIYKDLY
Sequence of Retinoic acid receptor RXR-alpha (Homo sapiens) (P19793 whole entry, looked up, the tested form may be a part): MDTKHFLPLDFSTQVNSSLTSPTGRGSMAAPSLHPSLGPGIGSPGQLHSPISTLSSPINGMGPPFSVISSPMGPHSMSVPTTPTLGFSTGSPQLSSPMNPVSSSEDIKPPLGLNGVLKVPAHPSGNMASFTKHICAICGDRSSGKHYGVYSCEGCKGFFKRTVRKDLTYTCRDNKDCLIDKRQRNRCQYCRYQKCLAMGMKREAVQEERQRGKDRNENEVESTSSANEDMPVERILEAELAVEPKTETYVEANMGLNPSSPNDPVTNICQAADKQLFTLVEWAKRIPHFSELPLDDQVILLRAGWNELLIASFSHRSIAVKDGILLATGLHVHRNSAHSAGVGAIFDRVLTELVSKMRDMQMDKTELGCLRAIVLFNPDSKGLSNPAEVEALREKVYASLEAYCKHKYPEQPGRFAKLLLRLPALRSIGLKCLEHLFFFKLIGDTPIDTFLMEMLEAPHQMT
Sequence of human RAR-related Orphan Receptor gamma (RORg), RORC (gene 6097) (P51449 whole entry, looked up, the tested form may be a part): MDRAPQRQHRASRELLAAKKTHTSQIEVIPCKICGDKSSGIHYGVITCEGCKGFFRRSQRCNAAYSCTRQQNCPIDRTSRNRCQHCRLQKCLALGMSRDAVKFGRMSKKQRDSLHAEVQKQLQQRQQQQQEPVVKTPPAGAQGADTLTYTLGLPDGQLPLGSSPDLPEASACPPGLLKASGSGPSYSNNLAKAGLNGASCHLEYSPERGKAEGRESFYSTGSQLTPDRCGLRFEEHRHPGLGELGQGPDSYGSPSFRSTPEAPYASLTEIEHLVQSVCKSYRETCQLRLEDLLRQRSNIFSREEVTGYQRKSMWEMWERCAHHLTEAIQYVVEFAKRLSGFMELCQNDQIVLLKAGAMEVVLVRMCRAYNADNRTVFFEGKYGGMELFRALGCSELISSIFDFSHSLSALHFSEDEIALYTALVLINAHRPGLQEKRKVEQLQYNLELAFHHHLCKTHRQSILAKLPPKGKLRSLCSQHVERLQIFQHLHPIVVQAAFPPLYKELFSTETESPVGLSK
Sequence of human Peroxisome Proliferator-activated Receptor alpha (PPARa), PPARA (gene 5465) (Q07869 whole entry, looked up, the tested form may be a part): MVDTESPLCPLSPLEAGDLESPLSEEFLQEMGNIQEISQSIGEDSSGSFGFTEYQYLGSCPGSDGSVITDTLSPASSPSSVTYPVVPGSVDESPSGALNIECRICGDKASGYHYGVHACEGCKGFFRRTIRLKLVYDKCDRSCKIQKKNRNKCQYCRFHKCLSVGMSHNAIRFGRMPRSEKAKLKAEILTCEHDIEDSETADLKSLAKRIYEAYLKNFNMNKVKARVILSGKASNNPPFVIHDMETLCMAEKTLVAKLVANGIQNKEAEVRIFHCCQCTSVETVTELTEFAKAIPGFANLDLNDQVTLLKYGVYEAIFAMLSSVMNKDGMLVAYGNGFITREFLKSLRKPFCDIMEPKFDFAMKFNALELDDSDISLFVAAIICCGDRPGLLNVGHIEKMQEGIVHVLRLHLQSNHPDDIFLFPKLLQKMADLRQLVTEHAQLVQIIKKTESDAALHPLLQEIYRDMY
Sequence of Cellular tumor antigen p53 (Homo sapiens) (P04637 whole entry, looked up): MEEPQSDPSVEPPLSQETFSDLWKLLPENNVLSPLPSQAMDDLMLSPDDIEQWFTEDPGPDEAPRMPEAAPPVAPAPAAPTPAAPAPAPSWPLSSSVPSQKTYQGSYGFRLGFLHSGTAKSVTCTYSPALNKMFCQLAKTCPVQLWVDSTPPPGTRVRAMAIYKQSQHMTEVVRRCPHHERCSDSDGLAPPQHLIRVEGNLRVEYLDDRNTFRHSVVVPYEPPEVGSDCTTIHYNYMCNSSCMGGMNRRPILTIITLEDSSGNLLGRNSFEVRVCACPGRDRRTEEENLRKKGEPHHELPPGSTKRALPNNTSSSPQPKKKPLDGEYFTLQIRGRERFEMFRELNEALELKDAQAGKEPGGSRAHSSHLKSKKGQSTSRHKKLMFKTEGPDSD
Sequence of human Retinoic Acid Receptor beta (RARb), RARB (gene 5915) (P10826 whole entry, looked up, the tested form may be a part): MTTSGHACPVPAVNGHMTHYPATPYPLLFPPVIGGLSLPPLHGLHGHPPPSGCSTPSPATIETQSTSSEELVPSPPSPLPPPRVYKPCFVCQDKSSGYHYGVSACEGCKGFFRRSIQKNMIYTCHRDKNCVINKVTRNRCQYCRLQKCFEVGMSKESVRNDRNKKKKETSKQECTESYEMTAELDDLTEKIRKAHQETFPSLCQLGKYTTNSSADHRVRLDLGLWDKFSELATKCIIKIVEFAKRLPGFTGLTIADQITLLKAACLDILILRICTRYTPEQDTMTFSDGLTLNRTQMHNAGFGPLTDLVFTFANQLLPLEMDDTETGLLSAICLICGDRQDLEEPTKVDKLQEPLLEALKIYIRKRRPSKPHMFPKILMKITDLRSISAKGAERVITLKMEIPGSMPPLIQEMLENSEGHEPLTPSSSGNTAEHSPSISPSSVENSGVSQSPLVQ
Sequence of human RAR-related Orphan Receptor beta (RORb), RORB (gene 6096) (Q92753 whole entry, looked up, the tested form may be a part): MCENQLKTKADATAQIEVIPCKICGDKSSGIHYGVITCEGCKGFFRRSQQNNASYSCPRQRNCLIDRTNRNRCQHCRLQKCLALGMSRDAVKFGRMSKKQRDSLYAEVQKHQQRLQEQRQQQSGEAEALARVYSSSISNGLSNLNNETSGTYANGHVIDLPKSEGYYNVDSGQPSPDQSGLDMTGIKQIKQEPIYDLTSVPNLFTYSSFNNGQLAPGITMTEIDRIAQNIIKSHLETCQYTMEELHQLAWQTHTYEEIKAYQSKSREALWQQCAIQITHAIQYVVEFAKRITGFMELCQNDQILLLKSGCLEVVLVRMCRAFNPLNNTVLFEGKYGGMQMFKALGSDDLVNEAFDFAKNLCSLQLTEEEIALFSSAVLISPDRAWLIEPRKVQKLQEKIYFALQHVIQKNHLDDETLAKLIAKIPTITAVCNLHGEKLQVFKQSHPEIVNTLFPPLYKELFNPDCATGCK
Sequence of Nuclear receptor subfamily 1 group I member 2 (Homo sapiens) (O75469 whole entry, looked up, the tested form may be a part): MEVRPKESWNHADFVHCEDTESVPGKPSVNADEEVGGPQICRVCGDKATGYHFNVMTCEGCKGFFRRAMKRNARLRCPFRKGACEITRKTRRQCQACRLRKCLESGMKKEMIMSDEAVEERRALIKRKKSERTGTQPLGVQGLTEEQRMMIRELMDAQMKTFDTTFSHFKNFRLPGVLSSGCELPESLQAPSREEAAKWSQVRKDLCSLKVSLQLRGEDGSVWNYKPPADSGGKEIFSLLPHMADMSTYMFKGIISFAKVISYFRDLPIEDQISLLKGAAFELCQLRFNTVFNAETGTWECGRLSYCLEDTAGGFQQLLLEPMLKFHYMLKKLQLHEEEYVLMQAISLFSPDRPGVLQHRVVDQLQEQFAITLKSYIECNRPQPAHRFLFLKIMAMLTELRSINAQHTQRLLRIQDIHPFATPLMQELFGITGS

Usually AC50 stands for the concentration at which the activity in the assay is half-maximal. As for `C=CCCCCCCCCC(=O)O`, the outcome in [1], in [2], in [3], in experiment [4], in experiment [5] and in [6] was inactive. For the same molecule, the result in experiment [7], in experiment [8], in [10], in experiment [11], in [12] and in [13] was inactive. Further, the call in experiment [15] and in experiment [16] was inactive. For the same molecule, the values for the AC50 in [9] and in experiment [14] were 26.7 µM (active) and 69.1 µM (active), respectively.

For `C=CC(=C)CCC=C(C)C`, the molecule was classed as inactive in experiment [1], in experiment [2], in [3], in experiment [4], in [5] and in experiment [6]. The result in experiment [7], in [8], in experiment [10], in experiment [13] and in experiment [17] was inactive. For the same molecule, the AC50 in [14] was 100 µM (active).

`COC(=O)c1ccccc1O`: the result in experiment [1], in experiment [2], in experiment [4], in [5], in experiment [6] and in experiment [7] was inactive. Also, the result in experiment [8], in experiment [10], in experiment [11], in experiment [12], in experiment [13] and in [15] was inactive. Besides, in experiment [16], the result was inactive. In addition, the values for the AC50 in experiment [3] and in experiment [18] were 59.6 µM (active) and 24.9 µM (active), respectively.

In the case of `O=C1CCCCCN1`, the call in [2], in [3], in experiment [4], in experiment [5], in [6] and in experiment [7] was inactive. Besides, the outcome in experiment [8], in [10], in [11], in [12], in [13] and in experiment [15] was inactive. Also, the call in experiment [17] and in experiment [16] was inactive. For the same molecule, the concentration at half-maximal activity (AC50) in experiment [9] is 3.37 µM (active).

Consider `CC[C@H](C)C(=O)O[C@H]1C[C@@H](C)C=C2C=C[C@H](C)[C@H](CC[C@@H]3C[C@@H](O)CC(=O)O3)[C@H]21`, for which the outcome in experiment [1], in [4], in experiment [9] and in experiment [14] was inactive. Besides, the AC50 in experiment [2] is 33.4 µM (active); in experiment [3], 6.78 µM (active); in experiment [5], 31 µM (active); in experiment [6], 18.3 µM (active); in experiment [7], 33.7 µM (active); in experiment [8], 31.5 µM (active). Moreover, the AC50 is 36.8 µM (active) in experiment [10] and 13.6 µM (active) in experiment [13].

With `COCCOc1cc2cc(C(=O)NC3CCN(C(C)C)CC3)n(CC(=O)Nc3ccc(Cl)cn3)c2cn1`, the figures for the AC50 in experiment [1], in [2] and in experiment [3] were 180 µM (active), 72.9 µM (active) and 119 µM (active), respectively. Moreover, the result in experiment [4], in experiment [5], in experiment [6], in experiment [7], in experiment [8] and in [9] was inactive. For the same molecule, the outcome in experiment [10], in experiment [15], in experiment [19] and in [16] was inactive.

As to `CCc1cc(SCc2sc(-c3ccc(C(F)(F)F)cc3)nc2CN2CCN(c3ccc(OC)cc3)CC2)ccc1OCC(=O)O`, the AC50 in [2] is 4.51 µM (active); in experiment [3], 8.42 µM (active); in experiment [5] it was 12.4 µM (active); in experiment [6], 7.74 µM (active); in [7], 27.7 µM (active); in experiment [8] it was 10.9 µM (active). Further, the AC50 in experiment [9] is 0.0501 µM (active); in [20], 0.00449 µM (active); in experiment [10], 29.9 µM (active); in experiment [13], 9.19 µM (active); in [14] it was 0.0352 µM (active); in [18] it was 4.69 µM (active). In addition, the call in [4], in experiment [15], in [19], in experiment [17] and in [16] was inactive.
